# MARV entry inh = inhibitors of Marburg virus binding or cell entry; Marburg virus pseudotyped entry inhibition, cell reporter; Potency, µM (series often up to 37.8 µM), for the others: top-dose activity change, negative = inhibition, hits mostly inhibitors; hit rate 1.8% among 300,000; calls by dose curve; tested in HEK293 cells
# Vaccinia mCherry = vaccinia inhibition (mCherry reporter); Vaccinia virus mCherry reporter infection, fluorescence; Potency, µM (top dose mostly 36.5 µM), inactives show at the highest dose activity change, negative = inhibition, usual class: inhibitors; hit rate 0.63% among 310,000; AID 720579; calls by dose curve; tested in A549 cells; further: nearly all actives have a fitted effect of over 35% in size
# HCV inh = inhibitors of hepatitis C virus infection | Huh7.5.1 HCVcc-Cre infection, luciferase reporter, 44 h | Potency, µM (doses to about 41.8 µM), inactives show at the highest dose activity change, negative = inhibition, usual class: inhibitors | hit rate 3.4% among 340,000 | AID 651820; active means well fitted inhibition curve with a large enough effect; inconclusive means small, poorly fitted or top-dose-only effect, or another doubt; inactive means no such curve, though single readings can be large or run the other way
#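 1,000 cells/well; 4 h culture; + compound; + HCVcc-Cre (~0.5 moi); 44 h; luciferase substrate, RT 15 min; read 15 sec.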
# VACV Venus inh = inhibitors of vaccinia virus (Venus reporter); AID 720580; Vaccinia virus Venus reporter expression, fluorescence; Potency, µM (highest dose often 36.5 µM), for inactives: at the top dose activity change, negative = inhibition, most hits filed as inhibitors; hit rate 0.46% among 330,000; calls by dose curve; tested in A549 cells; further: nearly all actives have a fitted effect of over 30% in size
# Lassa entry inh = inhibitors of Lassa virus binding or cell entry; Lassa virus pseudotype entry inhibition, cell reporter; Potency, µM (series often up to 37.9 µM), inactives show at the top dose activity change, negative = inhibition, hits mostly inhibitors; hit rate 1.2% among 300,000; AID 540256; calls by dose curve; tested in HEK293 cells; further: nearly all actives have a fitted effect of over 50% in size
# * hit, by the source's call; i = inactive; u = inconclusive; x = no result given; ! = not active in a repeat; [ ] = another dose, or the depositor's remark. The list is not random: actives were taken first. Their share in the collection is about 4.6%. On the % scale 0 is the no-effect control and ±100 the full control effect; potency means the concentration at half of the fitted maximal effect.
SMILES,MARV entry inh,Vaccinia mCherry,HCV inh,VACV Venus inh,Lassa entry inh
Cc1ccc2c(c1)c1c(n2C)-c2[nH]ncc2CC1,27.2%,x,10µM*,x,u
CCOc1ccc(-c2cc(CCCC(=O)Nc3cccc(OC)c3)no2)cc1,u,-5.9%,u,u,0.82µM*
O=C(N/N=C/c1cc2ccccc2nc1Cl)[C@H]1C[C@@H]1c1ccccc1,u,i,u,-15.1%,0.366µM*
COc1cc(NC(=O)c2ccc(Cl)cc2)c(OC)cc1NC(=O)CN1CCCCC1,-27.4%[46.1 µM],-25.6%,7.94µM*,-29.4%,-22.1%
COC(=O)c1c(C)sc(-c2c(-c3ccc4c(c3)OCCO4)[nH]c3c2c(=O)[nH]c(=O)n3C)c1O,-19.5%[46.1 µM],-12.7%,x,0.3%,-13.6%[46.1 µM]
Cc1ccccc1NC(=O)c1sc(Cl)nc1C,-3.6%,10µM*,3.6%,u,0.9%
CCOC(=O)c1nc(Nc2ccc(Nc3ccccc3)cc2)c2ccccc2n1,x,x,11.2µM*,x,x
CC(C)[C@@H](OCc1ccccc1)[C@H](C)/C=N/OC[C@@H](C)[C@H](OCc1ccccc1)C(C)C,25.4%[14.2 µM],x,x,x,x
COc1ccc(N2CCN(C3CCCN(S(=O)(=O)c4ccc(C)cc4C)C3)CC2)cc1 (stereo unspecified),x,x,8.91µM*,x,x
CC1CC(C)(C)NC(=S)N1CCC(=O)Nc1ccc2c(c1)OCCO2 (stereo unspecified),11.2µM*,u,u,u,3.55µM*
COC(=O)C1CCCCN1Cc1ccc2c(c1)CN(C(=O)c1cc(C)nc3cc(F)ccc13)CCO2 (stereo unspecified),x,-8.4%,x,-2.1%,x
CCOC(=O)c1ccc(NC(=O)Cn2nc(C)c3ccccc3c2=O)cc1,x,x,-20.6%,x,x
O=C(O)c1cccc(Nc2nc(-c3ccccc3)nc3ccccc23)c1,u,-2.1%,13.7%,-15.4%,10.1%
COc1ccc(C(C)=O)cc1COC(=O)c1ccc(OCc2c(C)noc2C)cc1,-7.3%,-7.0%,u,-5.2%,-7.2%
CSc1ccc(CN(C)C(=O)CNC(=O)CNS(=O)(=O)c2ccc(C)c(C)c2)cc1,u,-21.4%,u,-7.4%,-14.4%[46.1 µM]
CCSc1nnc(NC(=O)c2ccccn2)s1,u,22.4µM*,u,u,u
CO[C@H]1[C@H](NC(=O)c2ccco2)c2ccccc2C12CCN(Cc1cc(Cl)ccc1O)CC2,x,u,x,-24.1%,x
COc1ccc(CCCC2=NC3C=CC=CC3=N2)cc1 (stereo unspecified),13.5%[46.1 µM],x,x,x,x
Cc1nn2c(C)c(C(=O)NCc3ccc(OC(C)C)cc3)cnc2c1-c1ccc(F)cc1,x,-13.0%,x,-10.3%,-5.9%[46.1 µM]
Cc1cc(/N=C/C=C2\N(C)c3ccccc3C2(C)C)n(CCC#N)n1,u,-23.8%,11.2µM*,u,-77.8%
O=C(CC1NCCc2ccccc21)Nc1ccc(Oc2ccccc2)cc1 (stereo unspecified),u,-16.3%,11.2µM*,-10.8%,6.3%
COCCN(CCOC)c1nc(-c2ccc(C)cc2)nc2ccccc12,x,x,-27.6%,x,x
CCC(C)Sc1ccc(-c2nc3ccc(C)cn3c2NCc2ccccc2)cc1OC (stereo unspecified),x,u,3.98µM*,12.6µM*,x
CCN(CC)CCOC(=O)c1ccc(Nc2c3c(nc4ccccc24)CCC3)cc1,u,i,x,-2.9%,u
O=C(CCCn1c(=O)c2cccn2c2cccnc21)NCCc1ccc(Cl)cc1,x,-11.6%,u,-8.4%,1.4%[46.1 µM]
SMILES,MARV entry inh,Vaccinia mCherry,HCV inh,VACV Venus inh,Lassa entry inh
CC(=O)Nc1ccc(S(=O)(=O)Nc2ccc3nc(C)sc3c2)cc1,u,-17.2%,u,7.6%,u
O=C(OCn1ncc(Cl)c(Cl)c1=O)c1ccc(C(F)(F)F)cc1,u,x,10µM*,x,u
COc1ccc(Cl)cc1NC(=O)CN1CCC(n2nnc3cc(C)ccc32)CC1,u,-15.1%,5.01µM*,-17.9%,u
CCCCCC(=O)Nc1ccc(C2C(=O)c3ccccc3C2=O)cc1,x,x,2.51µM*,x,x
Cc1ccc(C)c(N2CCN(C(=O)CCS(=O)(=O)c3ccc4c(c3)NC(=O)C(C)S4)CC2)c1 (stereo unspecified),x,x,2.82µM*,x,x
Cc1c(C(=O)N2CCN(C(C)C)CC2)sc2ncnc(NCc3ccco3)c12,x,-26.4%,x,-23.6%,x
COc1cc(NC(=O)c2cccc(C)c2)c(OC)cc1NC(=O)CN1CCCCC1,-24.3%[46.1 µM],u,u,-14.5%,u
COC(=O)[C@@]1(C=C2c3ccc(F)cc3[C@@H](OC)[C@@H]2C)[C@@H]2C=CC[C@@H]21,-19.1%[14.2 µM],x,x,x,x
Cc1ccc(C)c(N2CCN(C(=O)CCC(=O)N3CCOc4ccc(Cl)cc43)CC2)c1,x,u,10µM*,u,x
Cc1nc(C)c(C(=O)NN=Cc2ccc(N(CCCl)CCCl)cc2)s1,u,i,-4.3%,-25.0%,7.08µM*
COC(=O)c1cc(CNC(=O)c2cccc3ccccc23)cc(NC(=O)c2ccccc2OC)c1,x,-12.8%,x,4.4%,x
COc1cccc(/C=N/Nc2nc3ccccc3n3cnnc23)c1,u,-5.5%,-17.6%,1.2%,0.5%
CCC(=O)NC1CC(=O)N(c2ccc3c(c2)OCCO3)C1 (stereo unspecified),x,-5.1%,x,-3.3%,-5.0%[46.1 µM]
C=CCc1cc(Cl)ccc1OCCOCCNC(C)CC (stereo unspecified),11.2µM*,-6.0%,u,3.8%,u
C/C(=N\N=C1\NC(=O)C(Cc2ccccc2)S1)c1ccccc1 (stereo unspecified),25.3%,x,-16.6%,x,2.31µM*
CCC(C)Sc1cccc(-c2nc3ccc(C)cn3c2NC2CCCCC2)c1 (stereo unspecified),x,u,-9.3%,-17.1%,x
CCCCC[C@]12Cc3cc(OC)c(OC)cc3[C@H](O1)c1c(cc(C)n(-c3ccccc3)c1=O)O2,31.5%[14.2 µM],x,x,x,x
Cc1ccc(-c2nnc(N3CCN(C(=O)CN4CCOCC4)CC3)c3ccccc23)cc1,-10.3%,x,10µM*!,x,-11.5%
COC(=O)C1=C(c2ccccc2)c2ccccc2S(=O)(=O)N1CC(=O)Nc1cccc(C(C)=O)c1,3.9%[46.1 µM],-8.6%,x,-14.7%,u
Cc1ccc(OCCn2c(=O)n(C)c3ccccc32)cc1,u,-8.6%,11.2µM*,1.4%,5.7%
COc1ccc(-c2nc3c(c(=O)n(C)c(=O)n3C)n2CC2CC(c3ccccc3)=NO2)cc1OC (stereo unspecified),u,x,5.62µM*,u,0.0%
C(=N\Nc1nc2ccccc2s1)/c1ccc2c(c1)OCO2,u,-11.4%,19.5%,3.5%,u
O=C(Cn1ncc2c3ccccc3n(Cc3ccc(F)cc3)c2c1=O)N1CCC2(CC1)OCCO2,14.1µM*,x,u,-25.6%,u
Cc1ccc(-c2nnc(N3CCN(C(=O)COc4ccccc4)CC3)c3ccccc23)cc1,u,x,12.6µM*,x,u
Cn1c(=O)n(CCOc2ccc([N+](=O)[O-])cc2)c2ccccc21,7.1%[14.2 µM],i,1.9%,-21.7%,2.2%
SMILES,MARV entry inh,Vaccinia mCherry,HCV inh,VACV Venus inh,Lassa entry inh
CC(=O)/C(C#N)=C1\NC(=O)[C@@H](Cc2ccccc2)S1,2.51µM*,x,x,x,x
CC(=O)/C(C#N)=C1\NC(=O)C(Cc2ccccc2C)S1 (stereo unspecified),u,u,8.4%,79.5%,u
O=C(NN=Cc1ccc(N(CCCl)CCCl)cc1)c1cccc([N+](=O)[O-])c1,u,i,u,-24.3%,u
COc1ccc(C(C)=O)cc1COC(=O)c1cccnc1Cl,17.9%[46.1 µM],-6.4%,11.2µM*,-5.5%,2.3%
O=C(Nc1ccc(Oc2c(F)c(F)c(F)c(F)c2F)cc1)OC1CCN2Cc3ccccc3N=C12 (stereo unspecified),u,-3.8%,3.16µM*,-13.0%,u
Cc1ccc(-n2nnnc2SCC(=O)c2cc(C)n(-c3cc(C)on3)c2C)c(C)c1,-12.6%,u,u,-15.4%,1.46µM*
